“And” between values parts separate entries of the source, which are not always exact repeats. Equal values may be shown once. The campaign covered roughly 5,500 compounds. About 2,000 (36%) were called active. Inconclusive results (about 18%) are left out. No stated cut-off is given here; in the data, active means normalized growth mostly below about 0.91 (no sharp cut-off); inconclusive means no clear call, values can overlap the other calls; inactive means mostly above about 0.92. Some of the results follow.
Assay: chemical genetic growth profiling, strain panel (AID 1159580);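 further: tested at 20 µM; growth read once vehicle control cultures reached saturation at 30 °C; 1 = growth at the plate median or of vehicle wells; lower values mean less growth of the strain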
Conditions: growth OD

Measured: normalized growth

CNC(=O)Oc1ccc2c(c1)C1(C)CCN(C)C1N2C (centres undefined)
inactive: S. cerevisiae deletion strains, locus YAL013W, strain DEP1, active compounds read low 0.999 | S. cerevisiae deletion strains, locus YAL040C, strain CLN3, active compounds read low 0.99 | S. cerevisiae deletion strains, locus YBR021W, strain FUR4, active compounds read low 1.04 and 1.03 | S. cerevisiae deletion strains, locus YBR229C, strain ROT2, active compounds read low 1 and 1.01 | S. cerevisiae deletion strains, locus YCL029C, strain bik1, active compounds read low 0.991 and 1.01 | S. cerevisiae deletion strains, locus YCL061C, strain MRC1 (second series), active compounds read low 0.978 | S. cerevisiae deletion strains, locus YDL035C, strain GPR1, active compounds read low 1.01 and 1 | S. cerevisiae deletion strains, locus YDL074C, strain BRE1, active compounds read low 1.01 and 1 | S. cerevisiae deletion strains, locus YDL101C, strain DUN1, active compounds read low 0.994 and 0.998 | S. cerevisiae deletion strains, locus YDL134C, strain PPH21, active compounds read low 1.06 and 1 | S. cerevisiae deletion strains, locus YDL185W, strain tfp1, active compounds read low 0.966 and 1.01 | S. cerevisiae deletion strains, locus YDL192W, strain arf1, active compounds read low 1.02 and 1.01 | S. cerevisiae deletion strains, locus YDR101C, strain arx1, active compounds read low 0.98 and 1.01 | S. cerevisiae deletion strains, locus YDR150W, strain NUM1, active compounds read low 1.01 | S. cerevisiae deletion strains, locus YDR162C, strain NBP2, active compounds read low 1.01 and 0.986 | S. cerevisiae deletion strains, locus YDR318W, strain mcm21, active compounds read low 1.02 and 1.01 | S. cerevisiae deletion strains, locus YDR363W, strain ESC2, active compounds read low 0.964 | S. cerevisiae deletion strains, locus YDR388W, active compounds read low 0.994 and 1.01 | S. cerevisiae deletion strains, locus YDR502C, strain sam2, active compounds read low 0.993 and 0.995 | S. cerevisiae deletion strains, locus YEL061C, strain CIN8, active compounds read low 1 and 1.01 | S. cerevisiae deletion strains, locus YER002W, strain NOP16, active compounds read low 0.993 | S. cerevisiae deletion strains, locus YER110C, active compounds read low 0.972 and 1.02 | S. cerevisiae deletion strains, locus YER155C, strain BEM2, active compounds read low 0.995 and 1.01 | S. cerevisiae deletion strains, locus YER167W, strain BCK2, active compounds read low 0.996 and 1.02 | S. cerevisiae deletion strains, locus YGL078C, strain dbp3, active compounds read low 1.01 | S. cerevisiae deletion strains, locus YGL086W, strain mad1, active compounds read low 0.957 and 1.01 | S. cerevisiae deletion strains, locus YGL248W, strain PDE1, active compounds read low 1.02 and 1.01 | S. cerevisiae deletion strains, locus YGR078C, strain PAC10, active compounds read low 1 and 0.991 | S. cerevisiae deletion strains, locus YGR135W, strain pre9, active compounds read low 1.04 and 0.982 | S. cerevisiae deletion strains, locus YGR229C, strain SMI1, active compounds read low 0.977 | S. cerevisiae deletion strains, locus YGR252W, strain gcn5, active compounds read low 1.2 and 0.984 | S. cerevisiae deletion strains, locus YHR030C, strain SLT2, active compounds read low 0.998 and 1.01 | S. cerevisiae deletion strains, locus YHR079C, strain IRE1 (second series), active compounds read low 0.976 and 1.02 | S. cerevisiae deletion strains, locus YHR094C, strain hxt1, active compounds read low 0.991 and 1.01 | S. cerevisiae deletion strains, locus YHR129C, strain ARP1, active compounds read low 1 and 1.02 | S. cerevisiae deletion strains, locus YHR200W, strain rpn10, active compounds read low 0.995 and 1.01 | S. cerevisiae deletion strains, locus YIL066C, strain RNR3, active compounds read low 1 and 1.01 | S. cerevisiae deletion strains, locus YIL073C, strain SPO22, active compounds read low 0.935 and 1.03 | S. cerevisiae deletion strains, locus YIL125W, strain kgd1, active compounds read low 0.995 and 1.02 | S. cerevisiae deletion strains, locus YIR030C, strain dcg1, active compounds read low 1 and 1.02 | S. cerevisiae deletion strains, locus YJL095W, strain BCK1, active compounds read low 1.06 and 1.02 | S. cerevisiae deletion strains, locus YJL134W, strain LCB3, active compounds read low 0.997 and 1 | S. cerevisiae deletion strains, locus YJL168C, strain set2, active compounds read low 0.983 and 1.01 | S. cerevisiae deletion strains, locus YJL187C, strain SWE1 (second series), active compounds read low 1.01 and 1 | S. cerevisiae deletion strains, locus YJR043C, strain POL32, active compounds read low 1.02 and 1.04 | S. cerevisiae deletion strains, locus YJR075W, strain HOC1, active compounds read low 0.98 and 0.984 and 0.995 | S. cerevisiae deletion strains, locus YKL009W, strain mrt4, active compounds read low 1.02 and 1.04 | S. cerevisiae deletion strains, locus YKL068W, active compounds read low 0.976 and 1 | S. cerevisiae deletion strains, locus YKL085W, strain MDH1 (second series), active compounds read low 0.98 and 1.02 | S. cerevisiae deletion strains, locus YKL085W, strain MDH1, active compounds read low 0.98 and 1.02 | S. cerevisiae deletion strains, locus YKL190W, strain CNB1, active compounds read low 1.01 | S. cerevisiae deletion strains, locus YKR001C, strain vps1, active compounds read low 1 and 1.02 | S. cerevisiae deletion strains, locus YLR039C, strain RIC1, active compounds read low 1.11 and 1.07 | S. cerevisiae deletion strains, locus YLR058C, strain SHM2, active compounds read low 1.02 and 1.01 | S. cerevisiae deletion strains, locus YLR102C, strain apc9, active compounds read low 0.974 and 1.02 | S. cerevisiae deletion strains, locus YLR262C, strain YPT6, active compounds read low 1.14 and 1.01 | S. cerevisiae deletion strains, locus YLR268W, strain sec22, active compounds read low 0.995 and 0.998 | S. cerevisiae deletion strains, locus YLR330W, strain CHS5, active compounds read low 1 and 1.01 | S. cerevisiae deletion strains, locus YLR342W, strain FKS1 (second series), active compounds read low 1.03 and 1.05 | S. cerevisiae deletion strains, locus YLR371W, strain rom2, active compounds read low 0.979 and 1.02 | S. cerevisiae deletion strains, locus YLR418C, strain cdc73, active compounds read low 1 and 0.92 | S. cerevisiae deletion strains, locus YML016C, strain PPZ1, active compounds read low 0.99 and 1.01 | S. cerevisiae deletion strains, locus YML032C, strain rad52, active compounds read low 1.04 and 1.02 | S. cerevisiae deletion strains, locus YML124C, strain tub3, active compounds read low 0.992 and 1 | S. cerevisiae deletion strains, locus YMR078C, strain ctf18, active compounds read low 0.981 and 1.02 | S. cerevisiae deletion strains, locus YMR223W, strain ubp8, active compounds read low 1.03 and 1.02 | S. cerevisiae deletion strains, locus YMR263W, strain SAP30, active compounds read low 0.983 and 0.988 | S. cerevisiae deletion strains, locus YMR307W, strain GAS1, active compounds read low 1 and 1.24 and 1.1 | S. cerevisiae deletion strains, locus YNL067W, strain RPL9B, active compounds read low 0.993 and 1 | S. cerevisiae deletion strains, locus YNL128W, strain TEP1, active compounds read low 0.977 and 0.975 | S. cerevisiae deletion strains, locus YNL153C, strain GIM3, active compounds read low 1 | S. cerevisiae deletion strains, locus YNL175C, strain NOP13, active compounds read low 1.01 | S. cerevisiae deletion strains, locus YNL197C, strain WHI3, active compounds read low 1 | S. cerevisiae deletion strains, locus YNL224C, strain SQS1, active compounds read low 0.999 | S. cerevisiae deletion strains, locus YNL233W, strain BNI4, active compounds read low 0.999 and 0.995 | S. cerevisiae deletion strains, locus YNL250W, strain rad50, active compounds read low 0.94 and 1.02 | S. cerevisiae deletion strains, locus YNL271C, strain bni1, active compounds read low 0.994 and 1.02 | S. cerevisiae deletion strains, locus YNL298W, strain CLA4, active compounds read low 0.993 and 1.02 | S. cerevisiae deletion strains, locus YNL307C, strain MCK1, active compounds read low 0.989 and 1.01 | S. cerevisiae deletion strains, locus YNL322C, strain KRE1, active compounds read low 0.961 and 0.998 and 1.01 | S. cerevisiae deletion strains, locus YNR052C, strain pop2, active compounds read low 1.01 and 1.02 | S. cerevisiae deletion strains, locus YOL006C, strain TOP1, active compounds read low 0.949 and 0.93 | S. cerevisiae deletion strains, locus YOL012C, strain htz1 1.18 and 1.01 | S. cerevisiae deletion strains, locus YOL147C, strain pex11, active compounds read low 0.995 and 1.01 | S. cerevisiae deletion strains, locus YOR061W, strain CKA2, active compounds read low 1 and 1.01 | S. cerevisiae deletion strains, locus YOR069W, strain VPS5, active compounds read low 0.996 and 1.01 | S. cerevisiae deletion strains, locus YOR083W, strain WHI5 (second series), active compounds read low 1.01 | S. cerevisiae deletion strains, locus YOR136W, strain idh2, active compounds read low 0.979 and 1.01 | S. cerevisiae deletion strains, locus YOR144C, strain elg1, active compounds read low 1 and 1.01 | S. cerevisiae deletion strains, locus YOR184W, strain ser1, active compounds read low 1.05 and 1.06 | S. cerevisiae deletion strains, locus YOR316C, strain cot1, active compounds read low 0.988 and 1.02 | S. cerevisiae deletion strains, locus YPL055C, strain LGE1, active compounds read low 0.987 | S. cerevisiae deletion strains, locus YPL241C, strain CIN2, active compounds read low 1.01 | S. cerevisiae deletion strains, locus YPR119W, strain clb2, active compounds read low 0.984 and 1.01 | S. cerevisiae deletion strains, locus YPR141C, strain kar3, active compounds read low 0.981 and 1.02 | S. cerevisiae deletion strains, locus YPR163C, strain tif3, active compounds read low 0.992 and 1.01 | S. cerevisiae deletion strains, locus YPR167C, strain met16, active compounds read low 0.999 and 1.02 | S. cerevisiae deletion strains, strain wtn01, active compounds read low 0.962 and 1 | S. cerevisiae strains, strain wild type, active compounds read low 1.01
